A selection: hits, their analogues and other compounds. The true share with any hit is near 2.2%.
AI-2 QS modul – Vibrio harveyi AI-2 quorum sensing modulation; Vibrio harveyi JMH597 AI-2 luminescence/OD600 ratio, 9 h; stronger effect = lower value; strain lacks LuxN and CqsS sensors; 0 = neutral-control median; activity change, % at 7.5 µM; actives 0.4% (n = 300,000); in the data active = activity change below about -75%, passing the limit was not always enough;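 note: luminescence divided by OD600 gain over 9 h not by final OD600 alone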
CHT PAM – allosteric activators of human choline transporter CHT; CHT-expressing cells, membrane potential dye, choline EC20; stronger effect = higher value; LV-AA mutant CHT in HEK293 cells; actives 0.49% (n = 310,000); B-score at 10 µM;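 active = initial fluorescence not abnormally high and integrated response B-score, plate-corrected, over 3 SD above library mean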
Target sequence (Q9GZV3 whole entry, looked up): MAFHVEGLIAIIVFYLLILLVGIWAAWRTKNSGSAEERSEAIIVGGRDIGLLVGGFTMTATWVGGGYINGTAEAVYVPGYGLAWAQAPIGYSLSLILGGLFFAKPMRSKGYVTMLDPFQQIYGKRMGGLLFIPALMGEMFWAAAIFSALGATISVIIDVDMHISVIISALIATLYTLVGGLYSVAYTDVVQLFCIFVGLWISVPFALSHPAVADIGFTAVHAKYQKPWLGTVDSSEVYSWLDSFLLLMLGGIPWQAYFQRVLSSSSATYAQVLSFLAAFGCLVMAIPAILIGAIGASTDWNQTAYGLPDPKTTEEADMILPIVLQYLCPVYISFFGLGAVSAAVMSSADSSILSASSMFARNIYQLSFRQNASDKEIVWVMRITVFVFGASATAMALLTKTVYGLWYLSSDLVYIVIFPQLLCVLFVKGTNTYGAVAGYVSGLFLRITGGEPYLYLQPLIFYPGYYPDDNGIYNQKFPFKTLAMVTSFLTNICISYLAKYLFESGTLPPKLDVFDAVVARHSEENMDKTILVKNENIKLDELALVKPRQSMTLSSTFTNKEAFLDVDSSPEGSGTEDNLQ
VLA-4 inh – inhibition in a human VLA-4 binding assay; P13612; VLA-4 expressing cells, ligand binding flow cytometry; inhibition, % (about 7 µM as worked out from the volumes in the protocol); actives 0.2% (n = 330,000); AID 2557; in the data active = inhibition above about 50%
HIF activator – HIF pathway transcriptional activation; U2OS HRE-luciferase reporter, luminescence; normalized: DMSO 0%, desferrioxamine 100%; activation, % at 7.5 µM (by protocol); actives 0.32% (n = 300,000); AID 1910;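 active = mean activation of at least 10% of the iron chelator positive control signal, with at least half of replicates also reaching 10%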
Platelet DG rel – platelet dense granule release activity; inhibition, %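 (compounds screened at 7.5 µM in platelet-rich plasma)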; AID 1663; actives 0.22% (n = 300,000); human platelet-rich plasma, SFLLRN dense granule ATP release, luminescence;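 active = mean replicate score, as percent of positive control, at or above 50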
CHT inh – human CHT choline transport inhibition; CHT-expressing cells, membrane potential dye, choline response; stronger effect = lower value; B-score at 10 µM; actives 0.86% (n = 310,000); Q9GZV3;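 active = B-score over 3 SD under the library average, and starting fluorescence ratio not unusually high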;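 note: choline stimulus applied at its EC90 after an EC20 pre-addition; B-score computed on integrated fluorescence ratio after choline addition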
CHT activ conf – confirmation of human choline transporter (CHT) activators | shares compounds with CHT PAM | CHT-expressing cells, membrane potential dye fluorescence (FDSS); % of choline EC20–EC90 response window; HEK293 expressing CHT LV-AA mutant; choline added at its EC20 | activation, % at 10 µM | actives 91% (n = 2,500);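 active = primary screen active, with duplicate mean activation above negative control mean plus 3 SD, cut at about 11% in these data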
HEK293 MP dye – CHT activator counter-screen hit in parental HEK293 cells. shares compounds with CHT PAM. membrane potential dye fluorescence (FDSS); measured after EC20 choline addition. ratio readout change at 10 µM, hits read low. actives 62% (n = 2,500);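 active = duplicate-averaged ratio beyond 3 SD from buffer wells, up or down, though filed actives are nearly all decreases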
Of the large screens only hits and unclear results are named; the others gave an inactive call (follow-up assays come after a bar, where shown).

CCc1nnc(NC(=O)CC23CC4CC(CC(Br)(C4)C2)C3)s1	none
CCCCC(c1nnnn1C1CCCC1)N1CCN(C2CCCC2)CC1 (stereo not drawn)	CHT PAM 6.6 | CHT activ conf 43 | HEK293 MP dye inactive
Nc1ccc(N2CCCCC2)cc1N1CCCCC1	CHT PAM 7.9 | CHT activ conf 49 | HEK293 MP dye -32
CC/C(=C\c1oc2cc3ccccc3cc2[n+]1CC)Nc1ccccc1	none
COC(=O)c1c(NC(=O)CN2C(=O)C(=O)N(CC(C)C)C2=O)sc(C)c1C	none
NS(=O)(=O)c1ccc(NC(=O)/C=C/c2cn(-c3ccccc3)nc2-c2cccc(Cl)c2)cc1	none
Cn1nnc2cc(C(=O)Nc3ccccc3)ccc21	none
Cc1cc(N2CCCC2)nc2ccc(NC(=S)NC(C)C)cc12	none | CHT activ conf 21 | HEK293 MP dye -51
CCCCCCCn1c2c(c(=N)c3c1CCC3)CCCC2	none (no result: CHT PAM, VLA-4 inh, CHT inh)
CC(=O)N=c1c(C#N)cc2c(=O)n3ccccc3nc2n1CCCOC(C)C	none
COc1cc(OC)cc(-c2c(-c3cccs3)c3cc(-c4ccc(OCc5ccccc5)cc4)ccc3n2C)c1	none (no result: AI-2 QS modul, CHT PAM, HIF activator, Platelet DG rel, CHT inh)
CCOc1cccc(-c2c(C(=O)N/N=C/c3cccnc3)nnn2-c2nonc2N)c1	none
CC(Sc1nnc(-c2ccc(Cl)cc2Cl)n1Cc1ccccc1)C(=O)Nc1nccs1 (stereo not drawn)	CHT PAM 7.1 | CHT activ conf 35 | HEK293 MP dye inactive
CCOC(=O)c1c(NC(=O)c2ccco2)n(C2CCCCC2)c2nc3ccccc3nc12	CHT PAM 7.26 | CHT activ conf 42.0 | HEK293 MP dye inactive
CN1CCN(c2nc3c(c(=O)n(C)c(=O)n3C)n2CCSc2nnnn2-c2ccccc2)CC1	CHT PAM 7.25 | CHT activ conf 52.4 | HEK293 MP dye -71
COc1ccc(C(=O)N/N=C/c2ccccn2)cc1OC	CHT PAM 10.4 | CHT activ conf 54.2 | HEK293 MP dye -66
O=C1CN(C(=O)c2c(F)cccc2F)C(c2ccccc2)c2cc(Br)ccc2N1 (stereo not drawn)	none | CHT activ conf 14 | HEK293 MP dye inactive
CN1CC[n+]2cnc3ccccc3c21	CHT PAM 12 | CHT activ conf 79 | HEK293 MP dye -72
COc1ccc(Cn2c(-c3ccc(Br)cc3)c[n+]3ccccc23)cc1	CHT PAM 9.6 | CHT activ conf 70 | HEK293 MP dye -60
Cc1ccccc1N(C(=O)CNC(=O)c1ccco1)C(C(=O)NC1CCCCC1)c1cccnc1 (stereo not drawn)	none
O=C(COc1ccccc1)Nc1ccc2oc(=O)ccc2c1	none
COc1ccc(CSc2ccc(-c3nc4ccccn4c3NCc3ccccc3)cc2OC)cc1	CHT PAM 8.93 | CHT activ conf 30.8 | HEK293 MP dye inactive
O=C(NCC1CC1)[C@@H]1C[C@H]1[C@@H](NP(=O)(c1ccccc1)c1ccccc1)c1ccccc1	none | CHT activ conf inactive | HEK293 MP dye inactive
CN(C)/C=C1/N=C(c2ccccc2)OC1=O	none
COc1ccc(C(N)c2nccc3cc(OC)c(OC)cc23)cc1OC (stereo not drawn)	CHT PAM 7.3 | CHT activ conf 53 | HEK293 MP dye -41
CN(C)CCNC(=O)c1onc(CSc2ccc(F)cc2)c1C(=O)NCCN(C)C	CHT PAM 6.7 | CHT activ conf 17 | HEK293 MP dye -20
O=C1CCCCCCCCCC/C(=N\O)CCCO1	none | CHT activ conf 14 | HEK293 MP dye inactive
Cc1ccc(NC(=O)[C@@H](C)NC(=O)[C@@H]2Cc3ccccc3CN2)cc1	none
c1cncc(-c2nc(N3CCOCC3)c3ccccc3n2)c1	CHT PAM 8.1 | CHT activ conf 53 | HEK293 MP dye -49
Cc1cc[n+](CC(=O)c2cccc([N+](=O)[O-])c2)c2ccccc12	CHT PAM 8.8 | CHT activ conf 49 | HEK293 MP dye -58
Cc1ccc(C(=O)N2CCN(c3ncccn3)CC2)cc1NC1=NC2CS(=O)(=O)CC2S1 (stereo not drawn)	none
CSCC[C@H](NC(=O)c1ccc2c(c1)OCO2)c1nnc2ccccn12	none
O=C(NC1CC1)C1=C[C@@H](c2ccc(C(F)(F)F)cc2)C[C@@H](OCc2ccc(CO)cc2)O1	none

Assay outcomes as filed in PubChem BioAssay.
